Consider 19 molecules from publication PMC11062922 (Nature Chemical Biology, 2023).

SMILES strings stand for the structures. Where two headings read alike, the source gives them in different places.

Holding throughout (set-up): species or system human, MV4-11 + K-562 + COLO205 + SK-N-BE2 + OVCAR-8
In one experiment the test system is MYLK3. The note with it: read-out: apparent Kd; compound concentrations: 100 nM and 1000 nM (sheet 'Samples'), CATDS: 0.35775008511520401; n = 1.
For the next experiment, the system named is T1, T10.
T1 construct: gene NAT10
The note with it: read-out: apparent Kd; compound concentrations: 100 nM and 1000 nM (sheet 'Samples'), CATDS: 0.30543908388735203; n = 1.

A further experiment relates to TTK. The note with it: read-out: apparent Kd; compound concentrations: 100 nM and 1000 nM (sheet 'Samples'), CATDS: 0.34120640497056598; n = 1.
The next experiment has as its system NEK9. The note with it: read-out: apparent Kd; compound concentrations: 100 nM and 1000 nM (sheet 'Samples'), CATDS: 1; n = 1.
A further experiment relates to NLK. The note with it: read-out: apparent Kd, n = 1.
Another experiment has as its system RIPK2. The settings on record: read-out: apparent Kd; compound concentrations: 100 nM and 1000 nM (sheet 'Samples'), CATDS: 0.78129176750212304; n = 1.
The subject of a further experiment is RIPK3. The settings on record: read-out: apparent Kd; compound concentrations: 100 nM and 1000 nM (sheet 'Samples'), CATDS: 0.12404115210191501; n = 1.
A further experiment relates to STK16. The note with it: read-out: apparent Kd; compound concentrations: 100 nM and 1000 nM (sheet 'Samples'), CATDS: 0.11776221232306; n = 1.
The test system of a further experiment is TESK2. The settings on record: read-out: apparent Kd; compound concentrations: 100 nM and 1000 nM (sheet 'Samples'), CATDS: 0.123939134013601; n = 1.
The test system of a further experiment is TGFBR2. The note with it: read-out: apparent Kd, n = 1.
Another experiment deals with STK4. The note with it: read-out: apparent Kd; compound concentrations: 100 nM and 1000 nM (sheet 'Samples'), CATDS: 0.289467796660549; n = 1.
For another experiment, the system named is TNIK. The note with it: read-out: apparent Kd; compound concentrations: 100 nM and 1000 nM (sheet 'Samples'), CATDS: 0.457886576185151; n = 1.
Another experiment has as its system PKM. The settings on record: read-out: apparent Kd; compound concentrations:100 nM and 1000 nM (sheet 'Samples'); n = 1.
The next experiment concerns NNT. The note with it: read-out: apparent Kd; compound concentrations: 100 nM and 1000 nM (sheet 'Samples'), CATDS: 0.46713303896147801; n = 1.
Another experiment has as its system RIOK2. The note with it: read-out: apparent Kd; compound concentrations: 100 nM and 1000 nM (sheet 'Samples'), CATDS: 0.53784196223168101; n = 1.
A further experiment has as its system NQO1. The note with it: read-out: apparent Kd; compound concentrations: 100 nM and 1000 nM (sheet 'Samples'), CATDS: 1; n = 1.
Another experiment concerns NUAK2. The note with it: read-out: apparent Kd; compound concentrations:100 nM and 1000 nM (sheet 'Samples'); n = 1.
The subject of a further experiment is PIK3CG. The note with it: read-out: apparent Kd; compound concentrations:100 nM and 1000 nM (sheet 'Samples'); n = 1.
Another experiment relates to OPA1. The settings on record: read-out: apparent Kd; compound concentrations:100 nM and 1000 nM (sheet 'Samples'); n = 1.
For another experiment, the system named is PRKD1. The note with it: read-out: apparent Kd; compound concentrations:100 nM and 1000 nM (sheet 'Samples'); n = 1.
Another experiment deals with PBK. The note with it: read-out: apparent Kd, n = 1.
For the next experiment, the system named is PIK3CD. The note with it: read-out: apparent Kd, n = 1.
A further experiment concerns PDGFRB. The settings on record: read-out: apparent Kd; compound concentrations: 100 nM and 1000 nM (sheet 'Samples'), CATDS: 1; n = 1.
The next experiment relates to TGFBR1. The settings on record: read-out: apparent Kd; compound concentrations:100 nM and 1000 nM (sheet 'Samples'); n = 1.
The subject of the next experiment is PIP4K2C. The settings on record: read-out: apparent Kd; compound concentrations: 100 nM and 1000 nM (sheet 'Samples'), CATDS: 1; n = 1.
The test system of the next experiment is PIK3C3. The settings on record: read-out: apparent Kd; compound concentrations: 100 nM and 1000 nM (sheet 'Samples'), CATDS: 0.39036921617708198; n = 1.
The next experiment has as its system PIK3CB. The settings on record: read-out: apparent Kd; compound concentrations: 100 nM and 1000 nM (sheet 'Samples'), CATDS: 0.69525432072765503; n = 1.
The mark [1] stands for this setting: compound concentrations:100 nM and 1000 nM (sheet 'Samples').

For `COc1ccc(-c2oc3ncnc(N)c3c2-c2ccc(NC(=O)Nc3cc(C(F)(F)F)ccc3F)cc2)cc1.Cl` [GW768505A], the potency estimated from few doses in the experiment with MYLK3 is 1430 nM; with T10 it was 1970 nM; with TTK, 1570 nM.

On to `COc1cc(Nc2ncc3c(C)nc(-c4cccc(Oc5ccccc5)c4)n3n2)cc(OC)c1OC` [GW861893X], for which the potency estimated from few doses in the experiment with NEK9 was 584 nM.

Take `Cc1cc(-c2cnc(N)c3c(-c4ccc5scnc5c4)csc23)n(C)n1` [GSK843]: the potency estimated from few doses in the experiment on NLK (compound concentrations: 100 nM and 1000 nM (sheet 'Samples'), CATDS: 0.25956792289458103) was 168 nM; with RIPK2 it was 15.6 nM; in the experiment on RIPK3 it was 1430 nM; with STK16, 1750 nM; in the experiment with TESK2, 1430 nM; in the experiment with TGFBR2 (compound concentrations: 100 nM and 1000 nM (sheet 'Samples'), CATDS: 0.16011510960484199) it was 616 nM.

`O=C(Nc1n[nH]c2cc(-c3cccc(F)c3F)ccc12)C1CC1` [SB-733894]: the potency estimated from few doses in the experiment on NLK (compound concentrations: 100 nM and 1000 nM (sheet 'Samples'), CATDS: 0.29749178894258499) was 1860 nM; with STK4, 1990 nM; in the experiment with TNIK, 808 nM.

For `O=C(Nc1n[nH]c2cc(-c3cccc(F)c3)ccc12)C1CC1` [SB-735464], the potency estimated from few doses in the experiment on NLK (setting [1]) is 1810 nM; in the experiment with PKM it was 2130 nM.

Turning to `COc1cccc(-n2nc(C)c3c(N/N=C(\C)c4ccncc4)ncnc32)c1` [GW809885X], the potency estimated from few doses was 1600 nM in the experiment with NNT and 1200 nM in the experiment with RIOK2.

For `c1cc(-c2cnn3nc(N4CCOCC4)ccc23)nc(NC2CC2)n1` [GW708336X], the potency estimated from few doses in the experiment with NQO1 is 1540 nM.

As to `COC(=O)Nc1nc2cc(Oc3ccc(NC(=O)Nc4cccc(C(=O)O)c4)cc3)ccc2[nH]1.Cl` [GW701427A], the potency estimated from few doses with NQO1 is 1010 nM.

Regarding `COc1ccc(NC(=O)c2ccc(-c3cc(-c4nnc(C)o4)ccc3C)cc2)cc1` [GW595885X], the results for the potency estimated from few doses with NUAK2 and in the experiment on PIK3CG were 1230 nM and 1410 nM, respectively.

`FC(F)(F)c1ccc(-c2nn3ncccc3c2-c2ccnc(Nc3cccc(C(F)(F)F)c3)n2)cc1` [GW828205X]: the potency estimated from few doses in the experiment on OPA1 is 1630 nM; in the experiment with PRKD1 it was 1820 nM.

For the molecule `Cl.Cl.Cl.N#Cc1ccc(CCNc2nccc(-c3cccc(CN4CCNCC4)c3)n2)cc1.N#Cc1ccc(CCNc2nccc(-c3cccc(CN4CCNCC4)c3)n2)cc1` [GSK2137462A], the potency estimated from few doses in the experiment on PBK (compound concentrations: 100 nM and 1000 nM (sheet 'Samples'), CATDS: 0.354579243895072) was 1350 nM; in the experiment on PIK3CD (compound concentrations: 100 nM and 1000 nM (sheet 'Samples'), CATDS: 0.84763293051447697) it was 134 nM.

Turning to `N#Cc1cccc(C(=O)c2cnn(-c3ccc(F)cc3)c2N)c1` [RO1153321-000], the potency estimated from few doses in the experiment with PBK (compound concentrations: 100 nM and 1000 nM (sheet 'Samples'), CATDS: 1) was 1730 nM.

With `Cn1ncc2cc(-c3cnc(N)c(Cl)c3N3CCC4(CCNC4=O)CC3)ccc21` [CCT251921], in the experiment on PBK (setting [1]), the potency estimated from few doses is 1570 nM.

With `COc1ccc(NC(=O)Nc2ccc(C)c(-c3ccc(C(=O)Nc4ccncc4)cc3)c2)cc1` [GSK1398475A], the potency estimated from few doses in the experiment on PDGFRB was 1680 nM.

On to `FC(F)(F)c1ccc(-c2cc(-c3c[nH]nc3-c3ccccn3)ccn2)cc1` [GW599550X], for which, in the experiment with TGFBR1, the potency estimated from few doses is 1520 nM.

Take `Cc1ccc(-c2cc(-c3c[nH]nc3-c3ccccn3)ccn2)cc1` [GW684088X]: the potency estimated from few doses with TGFBR1 is 490 nM; in the experiment with TGFBR2 (setting [1]), 2230 nM.

For `CN(C1=C(c2ccccc2)C(=O)NC1=O)c1ccccc1` [SB-334860], the potency estimated from few doses in the experiment on PIK3CD (setting [1]) was 175 nM.

Turning to `COc1cc(Nc2nccc(N3CCC(NC(=O)C(C)c4ccc(Cl)cc4)C3)n2)cc(OC)c1OC` (centres unmarked) [GSK1379757A], the potency estimated from few doses in the experiment with PIP4K2C is 1640 nM.

On to `CSc1nn2c(=O)cc(N3CCOCC3)nc2n1Cc1cccc(Cl)c1Cl` [GSK2347225A], for which the results for the potency estimated from few doses in the experiment with PIK3C3 and with PIK3CB were 41 nM and 11.5 nM, respectively.
